Compound activity: PubChem, several laboratories
Rv3671c protease = inhibitors of M. tuberculosis serine protease Rv3671c | P9WHR9 | inhibition, % at 5.96 µM | 0.048% of 320,000 active | AID 2606; in the data active = inhibition above about 38%;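 also: extracellular domain of Rv3671c used as enzyme; 0% = enzyme with DMSO and 100% = no enzyme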
GDH-TPI inh = inhibits GDH-TPI coupling enzymes, artifact for Mtb FBA screen. inhibition, % at 4.8 µM. GDH-TPI coupled enzyme counterscreen, NADH absorbance. 1.2% of 360,000 active; in the data active = inhibition above about 30%;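 also: 0% = DMSO wells and 100% = wells lacking the enzyme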
FBA Mtb inh = inhibitors of M. tuberculosis fructose-bisphosphate aldolase; P9WQA3; purified M. tuberculosis FBA, fluorescence read-out; inhibition, % at 1 µM; 2.3% of 360,000 active; in the data active = inhibition above about 27%;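 also: 0% = vehicle and 100% = reference inhibitor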
Mtb UGM inh = blocks M. tuberculosis UGM enzyme. AID 504406. P9WIQ1. purified UGM, fluorescence polarization probe displacement. inhibition, % at 10 µM. 0.06% of 320,000 active; in the data active = inhibition above about 10%, passing the limit was not always enough
Target sequence (P9WIQ1 whole entry, looked up): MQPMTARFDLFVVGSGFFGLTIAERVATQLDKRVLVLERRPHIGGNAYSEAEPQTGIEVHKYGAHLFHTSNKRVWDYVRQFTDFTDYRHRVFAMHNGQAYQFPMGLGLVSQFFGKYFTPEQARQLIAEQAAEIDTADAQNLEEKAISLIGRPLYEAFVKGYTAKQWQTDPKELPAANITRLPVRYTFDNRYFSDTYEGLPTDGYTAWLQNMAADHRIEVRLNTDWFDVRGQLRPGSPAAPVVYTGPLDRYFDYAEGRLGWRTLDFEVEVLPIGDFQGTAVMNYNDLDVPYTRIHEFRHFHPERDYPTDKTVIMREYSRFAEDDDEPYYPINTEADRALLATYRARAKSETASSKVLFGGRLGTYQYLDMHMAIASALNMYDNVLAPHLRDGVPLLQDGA
* marks the source's active call; other numbers are inactive results; x = no result shown; + = active, no number; ! = not confirmed by another sample. A selection: hits, their analogues and other compounds. The true share with any hit is near 3.5%.

SMILES | Rv3671c protease | GDH-TPI inh | FBA Mtb inh | Mtb UGM inh
CC1C2=C(CC(C)(C)CC2=O)NC2=C1C(=O)CC(C)(C)C2 | -7 | -3 | + | -2
COc1ccc(/C=C(/NC(=O)c2ccc(Br)o2)C(=O)Nc2cccc(C(=O)O)c2)cc1 | x | 34* | 3 | x
CCCCN1C2=C(C(=O)CC(C)(C)C2)C(c2ccccc2)C2=C1c1ccccc1C2=O (centres undefined) | 7 | 5 | -1 | 1
CC(Sc1nc(-c2ccco2)nc2c1c(=O)n(C)c(=O)n2C)C(=O)O (centres undefined) | -5 | 32* | -2 | -1
O=C(N/N=C/c1cc([N+](=O)[O-])ccc1O)c1c[nH]c2ccccc12 | 9 | 39* | -5 | 1
Cc1nc(NC(=O)c2oc3ccccc3c2C)sc1C(=O)N(C)C | -3 | 32* | -1 | 2
COc1ccc(-c2cc3nc(C)n(N)c(=O)c3s2)cc1 | -1 | 32* | + | 0
CCOC(=O)n1c2ccccc2c(=O)n1CCO | x | x | -1 | x
Cc1cc2nc(-c3ccc(SCC(=O)NC(C)C)nc3)[nH]c2cc1C | 1 | x | x | 0
CCC1(c2ccccc2)NC(=O)N(CC(=O)N(CC(=O)Nc2ccccc2C(F)(F)F)Cc2ccco2)C1=O (centres undefined) | -11 | 6 | 0 | 2
CCOc1cc(/C=N/N=C2/NC(=O)C(CC(=O)O)S2)ccc1OCc1ccc(Cl)cc1 (centres undefined) | -8 | 32* | -13 | 2
Cc1cccn2c(=O)c(C=NCCO)c(Nc3ccc(Cl)cc3)nc12 | -2 | x | x | 2
CN(C)/C=C/C(=O)c1nnn(C2CCCCC2)c1NC1CCCCC1 | -7 | 39* | -1 | 0
CC(C)CCn1c(SCC#N)nc2c(sc3ccccc32)c1=O | -1 | 6 | 1 | 0
O=C(O)c1ccc(CN2C[C@@H](CO)O[C@@H](n3cnc4c(NCc5ccco5)ncnc43)C2)cc1 | x | 5 | 2 | x
CC1CC(C)CN(C(=O)CSc2nc(N)cc(=O)[nH]2)C1 (centres undefined) | -3 | -3 | -3 | 0
O=C(/C=C/c1ccc(O)c(O)c1)O[C@@H]1C[C@](O)(C(=O)O)C[C@@H](O)[C@H]1O | 5 | 50*! | 1 | 1
Cc1cccn2c(=O)c3cc(C(=O)N4CCCC(C)C4)sc3nc12 (centres undefined) | -2 | 21 | 22 | -4
O=C1NC(Cc2ccccc2)c2nc3ccc(Cl)cc3c(=O)n2-c2ccccc21 (centres undefined) | -3 | x | x | -1
CN1c2ccccc2C(O)=C(C(=S)Nc2ccc(F)c(Cl)c2)S1(=O)=O | -2 | 31* | 10 | 1
CCN(CC)CC(C)(C)C(=O)/C=C/c1ccc(/C=C/C(=O)C(C)(C)CN(CC)CC)cc1 | x | 59* | -3 | x
CCOc1ccc(C(C)=O)cc1CSc1nc2nc(C)cc(C)n2n1 | -3 | 11 | -1 | 2
COc1ccc2cc(C(=O)NCc3ccccc3)[nH]c2c1 | x | -6 | 6 | 1
CN1CCN(c2ccc(CNC(=O)C3Cc4c(-c5ccc6c(c5)OCO6)ccnc4O3)cc2)CC1 (centres undefined) | x | -6 | 23 | x
O=C(c1ccco1)n1c(=S)nc2ccccn21 | 0 | 52* | -4 | -4
SMILES | Rv3671c protease | GDH-TPI inh | FBA Mtb inh | Mtb UGM inh
Cn1c(C(=O)NCCCN2CCCC2=O)cc2c(=O)n(C)c3ccccc3c21 | 4 | -14 | 11 | -2
Cc1cc(=O)oc2cc(OC(=O)c3nn(C(C)C)c(=O)c4ccccc34)ccc12 | 1 | 14 | + | -1
NC(=S)N/N=C/c1ncc(C(F)(F)F)cc1Cl | 12 | 46* | 2 | 0
CC(=O)Nc1cccc(NC(=S)Nc2cccc3ccccc23)c1 | -1 | 1 | 3 | -2
COc1ccc(-c2cc(C(=O)Oc3ccc([N+](=O)[O-])cc3)c3ccccc3n2)cc1 | 5 | 23 | + | -1
Cc1ccc(C(=O)/C=C/Nc2ccccn2)cc1 | -2 | 33* | 0 | 3
O=C(CC1S/C(=N/N=C/c2ccco2)NC1=O)Nc1cccc(Cl)c1Cl (centres undefined) | -30 | 42* | 0 | -2
COC(=O)c1cccc(CC2(C)C(=O)Nc3ccc(OC(F)(F)F)cc32)c1 (centres undefined) | x | 5 | 1 | x
O=C(N/N=C/C(Br)=C/c1ccccc1)c1ccccc1F | -9 | 32* | -6 | 1
COc1cc(/C=C(\C#N)C(=O)c2ccc(O)c(O)c2)cc(I)c1O | -47 | 55* | -6 | -5
O=C(N/N=C/c1ccc[nH]1)c1ccc([N+](=O)[O-])cc1 | 4 | 20 | 0 | -1
CCn1cc(CNCc2cn(C)nc2-c2ccc(C3CCCCC3)cc2)cn1 | x | 0 | 3 | x
COc1cc(/C=C2\SC(N)=NC2=O)ccc1O | x | 39* | -8 | 1
CCCOC(=O)c1cc(-c2ccc(/C=C3/C(=O)N(C)C(=O)C(C#N)=C3C)o2)ccc1Cl | -12 | 1 | -1 | 2
Cc1ccc(-c2cc(C(=O)Nc3cc(C)on3)c3ccccc3n2)cc1 | -5 | 16 | 11 | 1
CC(=O)C1C2c3ccccc3OC1(C)N=c1s/c(=C/c3cn(C)nc3C)c(=O)n12 (centres undefined) | 11 | 36* | 1 | -2
O=C(O)C(C=C(Cl)Cl)N1CCOCC1 (centres undefined) | x | 13 | 0 | x
O=C(OC1CCOC1=O)C1CCN(S(=O)(=O)c2c(Cl)cccc2Cl)CC1 (centres undefined) | -3 | -2 | 0 | -5
Cc1cc(=O)c2c(N(C)C)cccc2[nH]1 | x | 15 | + | x
Cc1ccc(-c2csc3nc[nH]c(=S)c23)cc1 | 14 | 15 | 1 | 0
CC(C)CC(=O)Nc1cccc(-c2nc3ccccc3[nH]2)c1 | 1 | -1 | 13 | 0
Cc1nc2c(C)cccc2c2c1CCN2c1ccccc1F | 5 | 10 | 113* | -1
CCc1cc(=O)oc2c3c(cc(OCC(=O)NCCCC(=O)O)c12)OC(C)(C)CC3 | 7 | 11 | + | 2
O=C(N=Nc1c(O)[nH]c2ccccc12)c1cccc(S(=O)(=O)Nc2ccccc2Cl)c1 | 15 | 18 | -1 | -3
N#Cc1nc(-c2ccco2)oc1N1CCCC1 | 2 | -3 | 189* | 1
SMILES | Rv3671c protease | GDH-TPI inh | FBA Mtb inh | Mtb UGM inh
Cc1c(C)c2ccc(OC3CCCCC3=O)cc2oc1=O (centres undefined) | -2 | 9 | 153* | -1
CC(=O)Nc1ccc(S(=O)(=O)N2CCCC2)cc1 | -4 | 6 | -1 | -2
Cc1ccc(/C=N/NC(=O)c2c[nH]c3ccccc23)s1 | 0 | 49* | -1 | -3
COCCn1c(SCC(=O)NC2CCCCC2)nnc1-c1ccncc1 | 2 | 4 | -6 | -2
CCOc1ccc(S(=O)(=O)N2CCC(C(=O)NCCN3CCOCC3)CC2)cc1C | 4 | 5 | -1 | 0
CCCCOc1ccc(C2OC34CCCCC3C(C#N)(C#N)C2(C#N)C(=N)O4)cc1 (centres undefined) | 12 | -3 | 73* | 2
N#Cc1nc(Cc2cccc3ccccc23)oc1NCCN1CCOCC1 | -2 | 29 | 6 | -2
